# Measured values as given in ChEMBL document CHEMBL4513146, “CO-ADD screening of Karazin Kharkiv National University (Ukraine) compounds”.
# Results with a measured potency or affinity are listed apart.
# Key:
# Staphylococcus aureus = details: Concentration 32 ug.mL-1;; ASSAY_TEST Inhibition of Bacterial Growth; detection method Absorption (OD600); MEDIA CAMHB; plate type 384well; NBS; CORNING #3640; time 18 hr
# Escherichia coli = details: Concentration 32 ug.mL-1;; ASSAY_TEST Inhibition of Bacterial Growth; detection method Absorption (OD600); MEDIA CAMHB; plate type 384well; NBS; CORNING #3640; time 18 hr
SMILES,Inhibition (Staphylococcus aureus),Inhibition (Escherichia coli)
CCC(Sc1nnc2c(=O)n(-c3ccc(C)c(C)c3)ccn12)C(=O)Nc1ccccc1C (stereo not drawn),13.17%,-4.12%
CCc1ccccc1Sc1nccn2c(=O)n(CC(=O)Nc3ccc(Br)cc3)nc12,-9.89%,1.96%
COc1cccc(Oc2nccn3c(=O)n(CC(=O)Nc4ccc(C(C)C)cc4)nc23)c1,-2.58%,-7.16%
CCc1ccc(N(Cc2cccc(OC)c2)S(=O)(=O)c2cccn3c(C)nnc23)cc1,-1.7%,-9.35%
Cc1cccc(NC(=O)Cn2nc3ccc(-c4ccc(Cl)cc4)nn3c2=O)c1C,5.25%,-5.96%
O=C(Cn1nc2c(SC3CCCCC3)nccn2c1=O)Nc1ccc(Cl)cc1F,4.94%,-2.75%
Cc1cccc(NC(=O)Cn2nc3c(SCc4ccccc4)nccn3c2=O)c1C,-0.26%,-6.74%
Cc1ccc(F)cc1NC(=O)CSc1nnc2ccc(C(=O)Nc3cccc(F)c3)cn12,13.04%,0.82%
COc1cc(NC(=O)Cn2nc3ccc(C(=O)NCc4ccccc4)cn3c2=O)cc(OC)c1OC,-6.97%,-8.69%
CCc1ccccc1Sc1nccn2c(=O)n(CC(=O)NCc3ccc(OC)cc3)nc12,-5.48%,-1.47%
COc1ccc(NC(=O)Cn2nc3c4cc(-c5ccc(C)c(C)c5)nn4ccn3c2=O)cc1Cl,-7.37%,0.15%
O=S(=O)(c1ccc2nncn2c1)N(Cc1cccc(Cl)c1)c1ccccc1,11.21%,-3.7%
COc1ccc(N(Cc2ccc(C)cc2)S(=O)(=O)c2ccc3nnc(C)n3c2)cc1,-1.53%,-8.35%
COc1cccc(-c2noc(Cn3nc4ccc(-c5ccccc5)nn4c3=O)n2)c1OC,13.66%,-2.67%
Cc1nnc2c(S(=O)(=O)N(Cc3ccc(F)cc3)c3ccc(Cl)cc3)cccn12,5.21%,-5.38%
CC1CCCN(c2nccn3c(=O)n(CC(=O)Nc4ccc(F)cc4F)nc23)C1 (stereo not drawn),-0.93%,-3.03%
Cc1nnc2c(=O)n(CC(=O)Nc3ccccc3Cl)c3ccccc3n12,10.77%,-2.02%
COc1ccccc1-n1ccn2c(SCC(=O)NCc3ccc(Cl)cc3)nnc2c1=O,12.53%,-3.51%
O=C(Cn1nc2ccc(Sc3ccccc3)nn2c1=O)N1CCN(c2ccc(F)cc2)CC1,9.78%,1.58%
CCc1nnc2c(SCC(=O)NCc3ccccc3Cl)nc3ccccc3n12,4.41%,-6.59%
Cc1ccccc1NC(=O)Cn1nc2c3cc(-c4ccc(Cl)cc4)nn3ccn2c1=O,14.21%,4.06%
CCc1cccc(NC(=O)Cn2nc3c(SC4CCCCC4)nccn3c2=O)c1,-3.76%,-12.2%
COc1cccc(-n2ccn3c(SCc4ccc(F)cc4)nnc3c2=O)c1,5.89%,-10.24%
Cc1cccc(NC(=O)Cn2nc3ccc(-c4ccc(Cl)cc4)nn3c2=O)c1,7.34%,-1.37%
COc1ccc(OC)c(NC(=O)Cn2nc3c4cc(-c5ccc(C)c(C)c5)nn4ccn3c2=O)c1,0.06%,-4.32%
Cc1cc(C)cc(NC(=O)Cn2nc3ccc(-c4ccc(C)c(C)c4)nn3c2=O)c1,1.36%,-7.85%
CC(C)NC(=O)CSc1nnc2c(=O)n(-c3ccccc3)ccn12,-3.39%,1.35%

SMILES,Inhibition (Staphylococcus aureus),Inhibition (Escherichia coli)
Cc1ccc(NC(=O)CSc2nc3ccccc3n3c(C(C)C)nnc23)cc1Cl,-8.33%,-6.42%
O=c1c2nnc(SCc3cccc(C(F)(F)F)c3)n2ccn1-c1ccc(Br)cc1,11.27%,-4.81%
CC(C)CCn1c(=O)c2sccc2n2c(=O)n(CC(=O)NC(C)C)nc12,-2.24%,-10.46%
O=C(Cn1nc2c(Oc3ccccc3)nccn2c1=O)Nc1ccccc1Cl,6.14%,-6.19%
COC(=O)c1cccc(NC(=O)Cn2nc3c(Oc4ccccc4)nccn3c2=O)c1,3.03%,-4.6%
COc1ccc(C(=O)CSc2nnc3c(=O)n(-c4ccc(F)c(F)c4)ccn23)cc1,14.04%,-0.82%
CCC(C)NC(=O)Cn1nc2n(Cc3cccs3)c(=O)c3sccc3n2c1=O (stereo not drawn),3.01%,-5.74%
COc1cccc(-n2ccn3c(SCC(=O)c4c[nH]c5ccc(OC)cc45)nnc3c2=O)c1,11.97%,-2.96%
O=C(CCc1nnc2c3cc(-c4ccc(Cl)cc4)nn3ccn12)N1CCN(c2ccccn2)CC1,5.65%,-0.84%
Cc1ccc(-c2ccc3nn(Cc4cc(F)cc(F)c4)c(=O)n3n2)cc1C,13.44%,1.52%
COc1ccccc1-n1ccn2c(SCC(=O)Nc3ccc(C)cc3C)nnc2c1=O,14.03%,-4.75%
O=c1n(Cc2c(F)cccc2Cl)nc2ccc(-c3ccccc3)nn12,7.33%,0.7%
O=C(CSc1nnc2c3cc(-c4ccc(F)cc4)nn3ccn12)NCc1ccccc1Cl,1.62%,-6.39%
COC(=O)c1ccccc1NC(=O)Cn1nc2c3sc(N4CCCC4)nc3ncn2c1=O,6.17%,-6.93%
COc1ccc(NC(=O)Cn2nc3c4cc(-c5cc(C)ccc5C)nn4ccn3c2=O)c(OC)c1,3.39%,3.2%
COc1ccc(NC(=O)CSc2nnc3c(=O)n(-c4cccc(F)c4)ccn23)cc1OC,3.1%,-11.05%
COc1cccc(NC(=O)Cn2nc3c(Sc4ccccc4)nccn3c2=O)c1,6.76%,0.48%
CCC(C)NC(=O)Cn1nc2n(CCC(=O)NC3CCCCC3)c(=O)c3ccccc3n2c1=O (stereo not drawn),-5.52%,-15%
CC(=O)c1cccc(NC(=O)CSc2nc3ccccc3n3c(C)nnc23)c1,-0.38%,-4.41%
COc1cccc(Sc2nc3ccccc3n3c(=O)n(CC(=O)Nc4cccc(C#N)c4)nc23)c1,2.4%,-6.13%
Cc1ccc(NC(=O)Cn2nc3ccc(SC(C)C)nn3c2=O)c(Cl)c1,-9.9%,1.89%
COc1ccc(CNC(=O)CSc2nnc3c4cc(-c5ccc(C)cc5)nn4ccn23)cc1,4.45%,-3.09%
CCOc1ccc(-n2ccn3c(SC(C)C(=O)Nc4ccc5c(c4)OCCO5)nnc3c2=O)cc1 (stereo not drawn),14.02%,0.39%
COC(=O)c1cccc(NC(=O)Cn2nc3c(N4CCCCCC4)nccn3c2=O)c1,-4.81%,-10.52%
NC(=O)Cn1nc2n(CCC(=O)NC3CCCCC3)c(=O)c3ccccc3n2c1=O,4.99%,0.77%
Cc1ccc(Sc2ccc3nn(CC(=O)Nc4cccc(Cl)c4)c(=O)n3n2)cc1,-1.85%,-11.91%
Cc1cccc(CN(c2cc(C)cc(C)c2)S(=O)(=O)c2cccn3c(C)nnc23)c1,6.42%,-0.75%
